From PubChem BioAssay AID430 (Sanford-Burnham Center for Chemical Genomics, 2006) come the findings set out here.

The structures appear in SMILES notation. Screen size: about 63,000 compounds; about 1,100 (1.7%) were called active. The sample holds actives, similar compounds and a random draw of the others, so the mix is not that of the screen. Rule as the data show it: active = cytotoxicity above about 50%; inactive = the rest. Entries with a potency or affinity are not part of this list.

This test in a line: HPDE-C7 pancreatic duct cell viability loss – fluorescence, HTS (AID 430).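 Also: cells exposed to compound for 48 hours before viability readout; 0% = vehicle and 100% = reference cytotoxic drug.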 As to conditions: HPDE-C7 pancreatic duct cells viability, at 10 µM, active compounds read high.
Take `O=C(CSc1nnc(C2CC2)n1Cc1ccccc1)c1ccc(S(=O)(=O)N2CCOCC2)cc1`: the cytotoxicity was -8.3% (inactive).

In the case of `COC(=O)c1ccc2c(=O)n(CCCN3CCOCC3)c(=S)[nH]c2c1`, the cytotoxicity was 2.7% (inactive).

Consider `CCC(C)NCC(O)COCc1ccc(Cl)cc1` (stereo not given), for which the cytotoxicity was 9.9% (inactive).

With `Cn1c(-c2ccc3c(c2)OCO3)cnc1NCc1ccccc1`, the cytotoxicity was -1.6% (inactive).

As to `Cc1cccc(Nc2nc(-c3ccccn3)cs2)n1`, the cytotoxicity was 0.3% (inactive).

In the case of `COC(=O)C(C)NS(=O)(=O)c1ccc(NC(C)=O)cc1` (stereo not given), the cytotoxicity was -12.8% (inactive).

For `CC[C@@H](C)[C@H](NC(=O)OC(C)(C)C)c1nnc(S(=O)(=O)Cc2cc(C)ccc2C)o1`, the cytotoxicity is 58.1% (active).

For `CC(C)C(c1nnnn1Cc1ccc2c(c1)OCO2)N1CCN(c2ccccc2)CC1` (stereo not given), the cytotoxicity is -9.2% (inactive).

Regarding `Cc1cc(NC(=O)CCN2C(=O)c3ccccc3C2=O)no1`, the cytotoxicity is -2.5% (inactive).

As for `COc1ccc(-n2c(Cc3cccn3C)nnc2SCC(=O)Nc2cc(Cl)ccc2OC)cc1`, the cytotoxicity was -0.9% (inactive).

In the case of `CCOC(=O)N1CCN(c2c(NCc3cccs3)c(=O)c2=O)CC1`, the cytotoxicity was 46.8% (inactive).

For `COc1ccc(C(=O)N2CCN(c3ccc(C)cc3C)CC2)cc1OC`, the cytotoxicity was -9.6% (inactive).

`CC1=C(C(=O)OCC2CCCO2)C(c2cccc(O)c2)NC(=O)N1` (stereo not given): the cytotoxicity was -6.4% (inactive).

Consider `COc1ccc(-c2[nH]ncc2-c2cnc(C)s2)c(O)c1`, for which the cytotoxicity was 6.4% (inactive).

As to `COc1ccc(CCn2c(N)c(C(=O)NCc3ccco3)c3nc4ccccc4nc32)cc1OC`, the cytotoxicity is 32.4% (inactive).

On to `O=C(CCNC(=O)c1ccc(Br)o1)NCc1ccccc1Cl`, for which the cytotoxicity is -6.1% (inactive).

On to `COC(=O)c1ccccc1NC(=O)c1cnc2sccn2c1=O`, for which the cytotoxicity is 2.7% (inactive).

In the case of `Cc1cc(Nc2ccccc2)nc(-c2ccccc2O)n1`, the cytotoxicity is -2.9% (inactive).

Consider `CCCCn1c2nc3ccccc3nc2c2c(=O)n(C(C)CC)cnc21` (stereo not given), for which the cytotoxicity was -10.4% (inactive).

Consider `CCC(=O)Nc1ccc(F)c(Cl)c1`, for which the cytotoxicity is -11.3% (inactive).

Take `CC(C)CCn1nnnc1C(c1ccccc1F)N1CCC(C(N)=O)CC1` (stereo not given): the cytotoxicity was -13.3% (inactive).

Take `Cc1cc(-c2ccccc2)c2c3c(cn2n1)c(=O)n(C)c(=O)n3C`: the cytotoxicity is 2.6% (inactive).

In the case of `CCOCC(=O)Nc1cccc(NC(C)=O)c1`, the cytotoxicity was -3.5% (inactive).

As for `CC1Cc2cc(-c3csc(NC(=O)Cc4cccs4)n3)ccc2N1S(C)(=O)=O` (stereo not given), the cytotoxicity is 56.2% (active).

Regarding `CCOC(=O)c1ccc(NC(=O)c2cc(S(=O)(=O)N3CCOCC3)ccc2O)cc1`, the cytotoxicity is 3.3% (inactive).

On to `COc1ccccc1N1CCN(Cc2cccc(OC)c2OC)CC1`, for which the cytotoxicity is 3.3% (inactive).

`CCOC(=O)c1sc2c(c1C)c(=O)c(C(=O)OCC)cn2CC`: the cytotoxicity is 1.7% (inactive).

Take `CCCN1CC23C=CC(O2)C(C(=O)O)C3C1=O` (stereo not given): the cytotoxicity was -2.8% (inactive).

Turning to `O=C(Nc1ccc(F)cc1F)c1cc(-c2ccco2)on1`, the cytotoxicity was -5.3% (inactive).

As for `COc1ccccc1NS(=O)(=O)c1ccc(NC(C)=O)cc1`, the cytotoxicity is -0.5% (inactive).

With `Cn1c(=O)c2cc(S(=O)(=O)N3CCN(c4cccc(C(F)(F)F)c4)CC3)ccc2n(C)c1=O`, the cytotoxicity was -2.2% (inactive).

For the compound `CC(=O)c1sc(Nc2nc3ccc(F)cc3s2)nc1C`, the cytotoxicity is 58.8% (active).

With `O=C(CC(SCCO)c1ccc2c(c1)OCO2)c1cccs1` (stereo not given), the cytotoxicity was 54.5% (active).

As to `CCCc1[nH]n(-c2nc3ccccc3s2)c(=O)c1C=NCCN1CCOCC1`, the cytotoxicity was 8.6% (inactive).

With `CCOC(=O)c1c(CNCCN(CC)CC)n(C)c2cc(Br)c(OC)cc12`, the cytotoxicity was 57.3% (active).

Consider `CN1Cc2cc(C(=O)c3cc(Cl)cc(CSc4ncccn4)c3O)cnc2NC1=O`, for which the cytotoxicity is 68.2% (active).

With `CCCCNc1nc2ccccc2n1CC(=O)N1CCc2ccccc2C1`, the cytotoxicity was -0.3% (inactive).

`CCn1c2c(c3cc(C(=O)O)ccc31)CCCC2=O`: the cytotoxicity was -6.9% (inactive).

`O=C1SC(SCc2ccccc2)=N/C1=C\c1ccco1`: the cytotoxicity is 2.6% (inactive).

Take `Cc1nc(NCc2ccco2)c2c3c(sc2n1)CCC3`: the cytotoxicity was 56.1% (active).

Turning to `N#CC1=C(SCC(=O)NC23CC4CC(CC(C4)C2)C3)NC(=O)C(C#N)C12CCCCC2` (stereo not given), the cytotoxicity was 49.7% (inactive).

In the case of `COc1ccc(S(=O)(=O)N(CC(=O)NCCCN(C)C)c2ccc(C)cc2)cc1OC`, the cytotoxicity was 1% (inactive).

In the case of `O=c1[nH]c2cc3c(cc2cc1CN(CCCO)Cc1nnnn1Cc1ccc(F)cc1)OCO3`, the cytotoxicity was -1.2% (inactive).

`Cc1cc(C2N=C(N)Nc3nc4ccccc4n32)c(C)n1-c1ccccc1Cl` (stereo not given): the cytotoxicity was 2.7% (inactive).

As to `COc1ccc(N2CCN(c3nc4c(c(=O)[nH]c(=O)n4C)n3CCCc3ccccc3)CC2)cc1`, the cytotoxicity is -7.6% (inactive).

Consider `Clc1ccc(-n2nnnc2Sc2ncnc3sccc23)cc1`, for which the cytotoxicity is 4.6% (inactive).

For `O=c1cc(-c2ccccc2)[nH]c2ccccc12`, the cytotoxicity was 60.9% (active).

`O=C(NCc1cccnc1)C1c2ccccc2C(=O)N1Cc1ccco1` (stereo not given): the cytotoxicity is -4.7% (inactive).

As to `CCN(CC)C(=O)CSC(=Nc1ccccc1F)NC#N`, the cytotoxicity was 3.7% (inactive).

On to `COc1ccc2c(C)nc(Nc3nc(C)cc(C)n3)nc2c1`, for which the cytotoxicity was -4.7% (inactive).

`COc1ccc(-n2nnnc2SCC(=O)NCCc2ccc(OC)c(OC)c2)cc1`: the cytotoxicity was -0.4% (inactive).

Regarding `COc1ccc(-c2nc(N)ncc2-c2csc(C)n2)c(O)c1`, the cytotoxicity is -25% (inactive).

As to `COc1ccc(C2C3=C(Nc4ncnn42)c2ccccc2CC3)cc1OC` (stereo not given), the cytotoxicity is 32.9% (inactive).

`CC1=NC(Nc2nc(C)c3ccccc3n2)=NC(C)(C)C1`: the cytotoxicity was 1.1% (inactive).

For `COc1ccc(/C=N/n2cc(-c3ccccc3)nc2N)cc1`, the cytotoxicity was 65.5% (active).

Take `CCCCOC(=O)C1Cc2ccccc2C(=O)O1` (stereo not given): the cytotoxicity is -4.8% (inactive).

`CCNC(=O)c1cc2c(=O)n3cccc(C)c3nc2n(CCc2ccccc2)c1=N`: the cytotoxicity was 61.3% (active).

Turning to `Cc1noc(C)c1COC(=O)c1ccc2c(c1)OCO2`, the cytotoxicity is -8.9% (inactive).

Take `O=C(Cc1cn2ccsc2n1)Nc1cccc2cnccc12`: the cytotoxicity was 11.4% (inactive).

Take `COc1cc(OC)cc(C(=O)N2CCC(n3c(C)nc4cc(F)ccc43)CC2)c1`: the cytotoxicity is 3% (inactive).

In the case of `Cc1ccc(NC(=O)CC(O)(C(F)(F)F)C(F)(F)F)c(Br)c1`, the cytotoxicity was -3.8% (inactive).

Regarding `O=C1C2C3C=CC(C3)C2C(=O)N1c1n[nH]c(CCc2ccccc2)n1` (stereo not given), the cytotoxicity was 0.1% (inactive).

In the case of `COc1cc2nc(SCC(=O)NCCc3ccccc3)n(Cc3ccco3)c(=O)c2cc1OC`, the cytotoxicity was -3.3% (inactive).

On to `Cn1c(=O)c(NCCO)c2c3c(cccc31)C(=O)c1ccccc1-2`, for which the cytotoxicity was -8.4% (inactive).

Regarding `CCN(CC)c1ccc(NC(=O)CN2CCN(CC(=O)Nc3ccc(F)cc3)CC2)cc1`, the cytotoxicity is 4.2% (inactive).

For the compound `CCN(C(C)=O)c1nnc(CSc2nc3ccccc3s2)s1`, the cytotoxicity was 12.1% (inactive).

Take `CCC(C)(C)n1nnnc1C(c1cc2cc(OC)ccc2[nH]c1=O)N1CCc2ccccc21` (stereo not given): the cytotoxicity was 2.6% (inactive).

Consider `COc1ccccc1N1CCN(C(=O)Nc2cccc(C)c2)CC1`, for which the cytotoxicity was -2.6% (inactive).

For the compound `COCCn1c(SCC(=O)Nc2cccc(C)c2)nnc1C(C)C`, the cytotoxicity is 1% (inactive).

As for `COc1ccccc1NC(=O)N(Cc1ccco1)Cc1cc2cccc(C)c2[nH]c1=O`, the cytotoxicity is 0.1% (inactive).

As to `Cc1cccc2cc(CN(Cc3ccc(F)cc3)C(=O)N(C)C)c3nnnn3c12`, the cytotoxicity is 5.9% (inactive).

`COc1cc(OC)cc(-c2nnc(SCC(=O)N3c4ccccc4Sc4ccccc43)o2)c1`: the cytotoxicity is -10.6% (inactive).

`C=CCn1c(SCc2csc(C)n2)nc2scc(-c3ccc(C)o3)c2c1=O`: the cytotoxicity is 86.5% (active).

Take `CCSC1=C(C#N)C(c2ccc(C)s2)CC(=O)N1` (stereo not given): the cytotoxicity was -7.1% (inactive).

`COc1ccc(N(CC(=O)N2CCc3ccccc3C2)S(=O)(=O)c2c(C)[nH]c(=O)[nH]c2=O)cc1`: the cytotoxicity is -21.6% (inactive).

With `Cc1ccc(OCC(=O)N2CCN(C(=O)Cc3ccccc3)CC2)cc1`, the cytotoxicity is -0.3% (inactive).

Consider `CCOC(=O)Nc1ccc2c(c1)N(C(=O)CCN1CCOCC1)c1ccccc1S2`, for which the cytotoxicity is -7.9% (inactive).

Regarding `O=C1Nc2ccccc2C12OCC(COc1ccc(Cl)cc1)O2` (stereo not given), the cytotoxicity is 30.3% (inactive).

As for `CC(=O)c1cccc(S(=O)(=O)N(CCCO)Cc2cc3ccc(C)cc3[nH]c2=O)c1`, the cytotoxicity was -3.7% (inactive).

As for `Cc1cc(C)nc(N2CCC(CNC(=O)CCc3ccccc3)CC2)n1`, the cytotoxicity was -11.3% (inactive).

On to `O=C(N1CCOCC1)N1CCN(Cc2ccccc2)CC1`, for which the cytotoxicity was 4.1% (inactive).

With `O=S(=O)(c1cccc2nsnc12)N1CCN(c2ncccn2)CC1`, the cytotoxicity was -8.5% (inactive).

In the case of `COC(=O)c1ccccc1NC(=O)c1ccc(-c2ccccc2F)o1`, the cytotoxicity is 88.4% (active).

`N#C/C(=C(/O)COC(=O)c1ccc2c(c1)OCCO2)c1nc2ccccc2[nH]1`: the cytotoxicity is 24.1% (inactive).

Take `O=C(O)CCc1cc(I)c(Oc2ccc(O)c(I)c2)c(I)c1`: the cytotoxicity was 92.3% (active).

For the compound `CC(=O)c1c(C)cc(C)c(CSc2nc(C)cc(=O)[nH]2)c1C`, the cytotoxicity is 51.3% (active).

For the compound `CCCN(C#N)c1nc(NCC)nc(NC(C)C)n1`, the cytotoxicity was -11.1% (inactive).

Consider `CCCCc1ccc(NC(=O)COCC)cc1`, for which the cytotoxicity is -12.8% (inactive).

`O=C(Nc1cccc(-c2nnc(-c3ccccc3)o2)c1)c1ccco1`: the cytotoxicity was -6.9% (inactive).

In the case of `Cc1cccc2cc3c(N)c(C(=O)N4CCOCC4)sc3nc12`, the cytotoxicity was 67.6% (active).

In the case of `O=C(O)CCN1C(=O)C(=C2CCCCCC2)SC1=S`, the cytotoxicity is -8.4% (inactive).

For `Cc1cc(NC(=O)c2c(-c3ccccc3Cl)noc2C)no1`, the cytotoxicity is -12.4% (inactive).

Consider `CCOc1ccc(-c2nc(N)ncc2-c2ccccc2)c(O)c1`, for which the cytotoxicity is 2.3% (inactive).

Turning to `N#Cc1c(N2CCCC2)nc(N)c2c(N)nc(N3CCCC3)cc12`, the cytotoxicity is 1.9% (inactive).

In the case of `Cc1ccc(C)c(CN2C(=O)C3(OCCCO3)c3ccccc32)c1`, the cytotoxicity is -1.3% (inactive).

Regarding `COc1cccc(N2CCN(C3CC(=O)N(c4ccc(Cl)c(Cl)c4)C3=O)CC2)c1` (stereo not given), the cytotoxicity is 1.1% (inactive).

In the case of `COc1ccc(-c2nnc3sc(-c4c(OC)cccc4OC)nn23)cc1`, the cytotoxicity is 10.9% (inactive).

Turning to `COc1ccc(C(=O)Nc2nnc(-c3ccccc3)o2)cc1OC`, the cytotoxicity was -9.5% (inactive).

In the case of `COc1ccc(Cl)cc1S(=O)(=O)N1CCN(C(=O)c2cc(OC)c(OC)c(OC)c2)CC1`, the cytotoxicity was -17% (inactive).

For `COc1ccc(C2CC(=O)N3C(=C2C#N)SCC3(O)c2ccccc2)cc1` (stereo not given), the cytotoxicity was 10.4% (inactive).
